The structures appear in SMILES notation. Structures can show the parent of a compound that is named as a salt. ± gives the standard deviation of the averaged measurements.

For one experiment, the system named is Saccharomyces cerevisiae BY4741 SeMeCo community. The experiment can be described thus: mean cell size (pixel area) (pixels); higher = larger cells. The conditions noted are these: 10 µM; 24 h; SM minimal medium. Put shortly: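 The test system was a fluorescent Saccharomyces cerevisiae BY4741 community with four plasmids, each restoring one auxotrophy and carrying a fluorescent marker. Cells were grown for 24 h in SM medium with drug at a final 10 µM in 384-well plates, then fixed with paraformaldehyde and imaged by automated confocal microscopy for Harmony analysis of mean cell pixel area per well. Values represent the average of 3 replicates. Same SeMeCo high-content imaging drug screen: Selleck FDA-approved drugs at 10 µM, 24 h in SM medium, 384-well plates, 3 replicates.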
`O=C(N[C@H](CO)[C@H](O)c1ccc([N+](=O)[O-])cc1)C(Cl)Cl` [Chloramphenicol]: the mean cell size is 12.5 ± 0.17.

`CCCN1CCCC[C@H]1C(=O)Nc1c(C)cccc1C` [Ropivacaine] registered a mean cell size of 12.24 ± 0.031.

For the molecule `CC(C)Cc1ccc(C(C)C(=O)O)cc1` (stereo unspecified) [Ibuprofen Lysine], the mean cell size is 13 ± 0.042.

Take `CNCCCN1c2ccccc2CCc2ccccc21` [Desipramine Hydrochloride]: the mean cell size was 12.2 ± 0.14.

On to `Oc1ccc([C@H]2COc3cc(O)ccc3C2)cc1` [Equol], for which the mean cell size was determined as 12.4 ± 0.17.

`CCN(CC)CCOC(=O)c1ccc(N)cc1` [Procaine] yielded a mean cell size of 12.2 ± 0.13.

On to `COc1cc2c(cc1OC)C(=O)C(CC1CCN(Cc3ccccc3)CC1)C2` (stereo unspecified) [Donepezil], for which the mean cell size was found to be 12.14 ± 0.068.

Regarding `NC(=O)[C@@H]1CC[C@@H]2CN1C(=O)N2OS(=O)(=O)O` [Avibactam sodium], the mean cell size was 12.68 ± 0.1.

`CN1[C@@H]2CC[C@H]1C[C@@H](OC(c1ccccc1)c1ccccc1)C2` [Benztropine mesylate]: the mean cell size was 12.38 ± 0.057.

`C#C[C@]1(O)CC[C@H]2[C@@H]3CCC4=CCCC[C@@H]4[C@H]3CC[C@@]21C` [Lynestrenol] displayed a mean cell size of 12.5 ± 0.23.

On to `CN(C)CCc1c[nH]c2ccc(Cn3cncn3)cc12` [Rizatriptan Benzoate], for which the mean cell size turned out to be 12.63 ± 0.099.

In turn, `CCC1(c2ccccc2)C(=O)NCNC1=O` [Primidone] yielded a mean cell size of 12.6 ± 0.23.

For another experiment the test system is unchanged. The experiment in a line: z-score of prototroph abundance vs DMSO median; higher = larger share of this subpopulation than in DMSO controls. To be noted: 10 µM; 24 h; SM minimal medium; subpopulation (auxotrophy): Prototroph. Put shortly: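 Subpopulation abundance was reported as a z-score against the median of vehicle wells. The Saccharomyces cerevisiae BY4741 community, carrying four plasmids that each restored one auxotrophy and encoded a distinct fluorescent protein, was grown 24 h in minimal SM medium in 384-well plates holding library drugs at 10 µM final. Cells were paraformaldehyde-fixed and imaged by automated confocal microscopy, with single-auxotroph fluorescent strains used for thresholds and autofluorescence correction.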
With `CC(C)NC(=N)NC(=N)Nc1ccc(Cl)cc1` [Proguanil], the “z-score of prototroph abundance” value amounted to 0.

Take `Nc1nc(O)c2ncn(CCC(CO)CO)c2n1` [Penciclovir]: the “z-score of prototroph abundance” value was -0.05.

Regarding `C=CC(C)(O)CCC=C(C)C` (stereo unspecified) [Linalool], the “z-score of prototroph abundance” value is -0.57.

`O=C(N[C@H](CO)[C@H](O)c1ccc([N+](=O)[O-])cc1)C(Cl)Cl` [Chloramphenicol]: the “z-score of prototroph abundance” value is -0.39.

In the case of `CCCN1CCCC[C@H]1C(=O)Nc1c(C)cccc1C` [Ropivacaine], the “z-score of prototroph abundance” value was 0.72.

Regarding `Cc1onc(-c2ccccc2)c1-c1ccc(S(N)(=O)=O)cc1` [Valdecoxib], the “z-score of prototroph abundance” value is 1.

For the molecule `CN1[C@@H]2CC[C@H]1C[C@@H](OC(=O)c1c[nH]c3ccccc13)C2` [Tropisetron], the “z-score of prototroph abundance” value is -1.48.

With `COc1ccccc1N1CCN(CCCNc2cc(=O)n(C)c(=O)n2C)CC1` [Urapidil HCl], the “z-score of prototroph abundance” value is -0.23.

Regarding `O=C(O)c1cc(-c2ccc(F)cc2F)ccc1O` [Diflunisal], the “z-score of prototroph abundance” value was 3.54.

Turning to `C=C[C@H]1CN2CC[C@H]1C[C@H]2[C@H](O)c1ccnc2ccc(OC)cc12` [Quinine HCl Dihydrate], the “z-score of prototroph abundance” value is -0.12.

On to `Cc1nc(=O)c2cc(CN(C)c3ccc(C(=O)N[C@@H](CCC(=O)O)C(=O)O)s3)ccc2[nH]1` [Raltitrexed], for which the “z-score of prototroph abundance” value is 1.91.

As to `CC(C)Cc1ccc(C(C)C(=O)O)cc1` (stereo unspecified) [Ibuprofen Lysine], the “z-score of prototroph abundance” value worked out at 3.98.

On to `CN(C)CCc1c[nH]c2ccc(C[C@H]3COC(=O)N3)cc12` [Zolmitriptan], for which the “z-score of prototroph abundance” value is 0.27.

Regarding `C[C@]12CC[C@@H]3c4ccc(O)cc4C[C@@H](CCCCCCCCC[S+]([O-])CCCC(F)(F)C(F)(F)F)[C@H]3[C@@H]1CC[C@@H]2O` (stereo partly specified) [Fulvestrant], the “z-score of prototroph abundance” value was -1.17.

Consider `COc1ccc(NS(=O)(=O)c2ccc(N)cc2)nn1` [Sulfamethoxypyridazine], for which the “z-score of prototroph abundance” value came to 0.98.

In the case of `CNCCCN1c2ccccc2CCc2ccccc21` [Desipramine Hydrochloride], the “z-score of prototroph abundance” value was -0.16.

As for `Oc1ccc([C@H]2COc3cc(O)ccc3C2)cc1` [Equol], the “z-score of prototroph abundance” value turned out to be 0.13.

As to `Cc1[nH]c(=O)c(C#N)cc1-c1ccncc1` [Milrinone], the “z-score of prototroph abundance” value was determined as 1.

`Cc1ccc(O)c([C@H](CCN(C(C)C)C(C)C)c2ccccc2)c1` [Tolterodine tartrate]: the “z-score of prototroph abundance” value was -0.65.

In the case of `CCN(CC)CCOC(=O)c1ccc(N)cc1` [Procaine], the “z-score of prototroph abundance” value stood at 0.34.

Regarding `O=C(O)c1cc(/N=N/c2ccc(O)c(C(=O)O)c2)ccc1O` [Olsalazine Sodium], the “z-score of prototroph abundance” value was found to be 1.33.

As for `CCC(C)(Oc1ccc(C2(c3ccc(OC(C)(CC)C(=O)O)cc3)CCCCC2)cc1)C(=O)O` (stereo unspecified) [Clinofibrate], the “z-score of prototroph abundance” value is 0.14.

For `CN(C)[C@@H]1C(=O)C(C(N)=O)=C(O)[C@@]2(O)C(=O)C3=C(O)c4c(O)ccc(Cl)c4[C@@H](O)[C@H]3C[C@@H]12` [Demeclocycline HCl], the “z-score of prototroph abundance” value is 0.9.

On to `COc1cc2c(cc1OC)C(=O)C(CC1CCN(Cc3ccccc3)CC1)C2` (stereo unspecified) [Donepezil], for which the “z-score of prototroph abundance” value was -0.18.

As to `CCn1cc(C(=O)O)c(=O)c2cc(F)c(N3CCNCC3)nc21` [Enoxacin], the “z-score of prototroph abundance” value was determined as 0.22.

As for `NC(=O)[C@@H]1CC[C@@H]2CN1C(=O)N2OS(=O)(=O)O` [Avibactam sodium], the “z-score of prototroph abundance” value is -0.66.

As to `CN1[C@@H]2CC[C@H]1C[C@@H](OC(c1ccccc1)c1ccccc1)C2` [Benztropine mesylate], the “z-score of prototroph abundance” value was 1.01.

Consider `C#C[C@]1(O)CC[C@H]2[C@@H]3CCC4=CCCC[C@@H]4[C@H]3CC[C@@]21C` [Lynestrenol], for which the “z-score of prototroph abundance” value was found to be 0.17.

Turning to `CC(C)(C)C(=O)OCOC(=O)[C@@H]1N2C(=O)[C@@H](/N=C/N3CCCCCC3)[C@H]2SC1(C)C` [Pivmecillinam hydrochloride], the “z-score of prototroph abundance” value was -0.55.

In the case of `OC(c1ccccc1)(c1ccccc1)C12CC[N+](CCOCc3ccccc3)(CC1)CC2` [Umeclidinium bromide], the “z-score of prototroph abundance” value was determined as 0.82.

Turning to `OCc1ccccc1O[C@@H]1O[C@H](CO)[C@@H](O)[C@H](O)[C@H]1O` [Salicin], the “z-score of prototroph abundance” value came out at 0.58.

Take `CN(C)CCc1c[nH]c2ccc(Cn3cncn3)cc12` [Rizatriptan Benzoate]: the “z-score of prototroph abundance” value amounted to 0.05.

For `OCCN(CCO)c1nc(N2CCCCC2)c2nc(N(CCO)CCO)nc(N3CCCCC3)c2n1` [Dipyridamole], the “z-score of prototroph abundance” value amounted to 1.3.

On to `Cn1nnnc1SCC1=C(C(=O)O)N2C(=O)[C@@H](NC(=O)[C@H](OC=O)c3ccccc3)[C@H]2SC1` [Cefamandole nafate], for which the “z-score of prototroph abundance” value is -0.92.

Take `CC(=O)[C@@]1(O)CC[C@H]2[C@@H]3C[C@H](C)C4=CC(=O)CC[C@]4(C)[C@H]3CC[C@@]21C` [Medroxyprogesterone]: the “z-score of prototroph abundance” value is -0.12.

`CC[N+](CC)(CC)CC` [Tetraethylammonium bromide]: the “z-score of prototroph abundance” value is -0.64.

As to `CCC1(c2ccccc2)C(=O)NCNC1=O` [Primidone], the “z-score of prototroph abundance” value stood at 0.08.

For `CCCCOc1cc(C(=O)OCCN(CC)CC)ccc1N` [Oxybuprocaine HCl], the “z-score of prototroph abundance” value is -0.08.

Turning to `C[N+]1(C)[C@@H]2CC[C@H]1C[C@@H](OC(=O)C(O)c1ccccc1)C2` (stereo partly specified) [Homatropine Methylbromide], the “z-score of prototroph abundance” value stood at 0.29.

Source of the values: the supplement of paper PMC8975748.
